From PubChem
Hits are enriched below; roughly 12% of the tested compounds scored in any of these assays.
KCC2 mod: KCC2 cotransporter modulators, thallium flux, primary screen, cell-based, HEK293 KCC2, FluoZin-2 fluorescence, MLSMR. KCC2 cells, thallium flux FluoZin-2 fluorescence. B-score of Tl+ flux slope (higher = more flux/activation; lower = inhibition) at 10 µM. actives 2.2% (n = 190,000). AID 1456, 2008;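 active = thallium flux slope and its plate-corrected score both differing from the plate sample mean at a set confidence after two filtering rounds, in either direction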;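 note: slope of fluorescence scaled to starting intensity during 10 to 20 s after thallium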
Lmaj promast: Leishmania major promastigote growth inhibition, primary screen; AID 1063, 2008; Leishmania major promastigotes, resazurin fluorescence viability; inhibition, % at 10 µM; actives 9% (n = 200,000); in the data active = inhibition above about 50%;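 note: promastigotes grown with compound for 44 hours at 28 °C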
m-calpain inh: inhibitors of pig calpain II, primary screen, biochemical, fluorogenic peptide substrate, 1536-well | purified calpain II, 30 min | inhibition, % at 16 µM | actives 0.37% (n = 220,000) | AID 1236, 2008;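 active = inhibition above about 50%, limit read from the data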
ROMK primary: ROMK potassium channel modulators, primary screen, cell-based, thallium flux, MLSMR library; Tet-inducible ROMK, thallium flux fluorescence; actives lie on both sides; AID 1918, 2009; ATP-sensitive inward rectifier potassium channel 1 (Homo sapiens), P48048; actives 2% (n = 130,000); B-score at 10 µM;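 active = signal ratio slope over the read window, or its plate-corrected B-score, at least 3 SD from the plate mean, either direction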;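 note: B-score of the F/F0 ratio slope over 7 to 12 s after thallium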
Target sequence (P48048 whole entry, looked up): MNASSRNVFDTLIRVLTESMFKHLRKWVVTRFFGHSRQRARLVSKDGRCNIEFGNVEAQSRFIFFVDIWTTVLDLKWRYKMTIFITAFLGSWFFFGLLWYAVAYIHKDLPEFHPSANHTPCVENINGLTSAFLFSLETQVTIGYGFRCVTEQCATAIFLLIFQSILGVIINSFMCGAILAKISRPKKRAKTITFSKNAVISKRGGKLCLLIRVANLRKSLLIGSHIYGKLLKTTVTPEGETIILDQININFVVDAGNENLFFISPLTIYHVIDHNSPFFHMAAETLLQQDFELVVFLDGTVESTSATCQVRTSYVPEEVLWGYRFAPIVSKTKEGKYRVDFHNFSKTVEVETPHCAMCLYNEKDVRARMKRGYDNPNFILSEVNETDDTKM
WT yeast gro inh: growth inhibition of WT strain, primary screen, mitochondrial fusion inhibitor project, WT and mutant strains, chemical genetic. AID 1362, 2008. actives 2.1% (n = 190,000). inhibition, % at 10 µM. mitochondrial fusion phenotypic screen; in the data active = inhibition above about 58%; tested in S. cerevisiae
KCC2 secondary: KCC2 modulators in sodium-free buffer, confirmation, cell-based, HEK293 KCC2, thallium flux, secondary assay. normalised thallium flux (F/F0 slope) at 10 µM. FluoZin2 fluorescence; hits give high values. shares compounds with KCC2 mod. actives 15% (n = 3,700). AID 1713, 2009;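 active = thallium flux slope above the same plate's solvent-only control mean plus 3 SD; inconclusive = the two replicate wells disagree; inactive = no significant difference from solvent-only control wells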
KCC2 bumet counter: thallium flux persisting under bumetanide in KCC2 cells, confirmation, counter-screen for KCC2 modulator project, cell-based, HEK293 KCC2, FluoZin2, secondary assay 3 | shares compounds with KCC2 mod | HEK293-KCC2 + bumetanide/ouabain; hits give high values | normalized thallium flux at 10 µM | actives 49% (n = 3,700) | AID 1714, 2009;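 active = thallium entry rate above the same plate's blocked-transporter control wells by more than 3 SD; inconclusive = the two repeat wells disagree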;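 note: raw slope of fluorescence over initial fluorescence between 10 and 20 s after thallium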
KCC2 secondary2: KCC2 modulators without ouabain present, confirmation, cell-based, HEK293 KCC2, thallium flux, FluoZin2, secondary assay 2 | shares compounds with KCC2 mod | thallium flux FluoZin2 fluorescence; actives lie on both sides; F/F0 rise rate, 10–20 s post-thallium | normalized thallium flux at 10 µM | actives 23% (n = 3,700);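 active = thallium flux slope more than 3 SD above or below the plate's solvent-only control mean, mostly below; inconclusive = the two repeat wells disagreed; inactive = no significant shift from solvent-only controls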
HEK counter1: thallium flux modulation in parental HEK cells, confirmation, counter-screen for KCC2 modulator project, cell-based, counterscreen 1. shares compounds with KCC2 mod. HEK293 parental cells, thallium flux FluoZin2, ouabain; baseline-ratio fluorescence slope, 10–20 s after thallium. thallium flux rate (normalised fluorescence) at 10 µM. actives 46% (n = 3,700);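 active = thallium flux rate significantly above the same plate's solvent-only control wells, beyond their mean plus 3 SD; inconclusive = the two replicate wells gave conflicting results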
KCC2 ouabain: KCC2 inhibitors and activators, ouabain retest, confirmation, HEK-KCC2 cells | shares compounds with KCC2 mod | raw Tl+ flux slope (below DMSO = inhibition, above = activation) at 10 µM | HEK293-KCC2, thallium flux FluoZin2 fluorescence; bidirectional: low = inhibitor, high = activator | actives 48% (n = 3,700);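 active = thallium flux slope beyond 3 SD from same-plate DMSO control mean in most replicates, usually higher, sometimes lower; inconclusive = repeat tests gave conflicting results; inactive = no significant difference from controls in most replicates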;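 note: slope of initial-normalized fluorescence between seconds 10 and 20 after thallium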
HEK counter2: native HEK Tl+ uptake effects, second counter-screen – HEK cells, counterscreen 2, counter-screen for KCC2 modulator project, confirmation | HEK293 parental, thallium flux FluoZin-2 fluorescence slope | shares compounds with KCC2 mod | actives 33% (n = 3,700) | thallium flux slope at 10 µM;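 active = thallium flux slope above the same plate's solvent-control mean plus 3 SD in both duplicate wells; inconclusive = duplicate wells that disagreed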;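 note: run without ouabain in cells lacking the KCC2 cotransporter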
Hits are given with their value; 0 = inactive; ? = inconclusive; - = no result shown.

SMILES	KCC2 mod	Lmaj promast	m-calpain inh	ROMK primary	WT yeast gro inh	KCC2 secondary	KCC2 bumet counter	KCC2 secondary2	HEK counter1	KCC2 ouabain	HEK counter2
O=C1C=C(c2ccc(Cl)cc2)OC2(CCCC2)O1	0	0	0	-	0	-	-	-	-	-	-
O=C(NC(=S)N1CCc2ccccc21)c1ccc(Br)o1	65	0	0	-	0	0.063	0.086	0.09	0.098	0.09	0.11
Cc1ccc(C2CC(c3cccc(Cl)c3)n3nc(N)nc3N2)cc1 (centres undefined)	0	0	0	-	0	-	-	-	-	-	-
S=c1[nH]nc(-c2ccc(Cl)cc2)n1/N=C/c1ccco1	21.1	-	0	-	-	0	0.029	?	0.0221	0.0325	0.0203
COc1ccc([N+](=O)[O-])cc1/C=N/NC(=O)CNC(=O)C(c1ccccc1)c1ccccc1	0	0	0	-	0	-	-	-	-	-	-
Cc1cccc(C=Nc2ccccc2C(N)=O)c1	-4.7	0	0	0	0	0	0	0	0	0	0
O=c1[nH]c(=O)n(C2CCCO2)cc1Br (centres undefined)	3.94	0	0	-	0	0	0	0	0	0	0
COc1ccc(CCC(=O)NCCc2cn3c(C)csc3n2)cc1	0	0	0	-	0	-	-	-	-	-	-
O=C(CSc1ccc(-c2ccc(F)cc2)nn1)N1CCCc2ccccc21	-3.72	0	0	-	0	0	0	0.0202	?	0.0125	0
COc1ccc(-c2n[nH]c(=S)n2-c2ccc3c(c2)OCCO3)cc1	0	0	0	-	0	-	-	-	-	-	-
Cn1nnnc1N=N/C(=N/Nc1ccccc1)c1ccccc1	59.7	-	0	-	-	0.0264	0.094	0.0572	0.0444	0.0519	0.0448
CCOc1ccc(-n2c(Cc3ccccc3)nnc2SCc2c(C)noc2C)cc1	0	0	0	-	0	-	-	-	-	-	-
Cc1cc(C(=O)NNC(=O)c2ccc(Cl)cc2)no1	5.88	-	0	0	-	0	0.016	0	0.0129	0	0.0117
COc1ccc2nc(NC(=O)CSc3nnc(-c4ccoc4C)n3C)sc2c1	-3.79	0	0	-	0	0	?	0	0	0.0152	0
CCNc1ccc(C(=O)Nc2ccc3nc(C)sc3c2)cc1[N+](=O)[O-]	0	0	0	-	0	-	-	-	-	-	-
Nc1ncnc(N2CCc3ccccc32)c1[N+](=O)[O-]	0	0	0	0	0	-	-	-	-	-	-
CC(=O)NC1=NN(C(C)=O)C2(S1)C(=O)N(C(C)C)c1ccc(C)cc12 (centres undefined)	-	0	0	0	0	0	0	0	0	0	0
Cc1c(NC(=O)CN2C(=O)c3ccccc3S2(=O)=O)c(=O)n(-c2ccccc2)n1C	3.4	0	0	0	0	0	0	0	0	0	?
O=C(NCc1ccc(Cl)cc1)c1noc2c1CCCCC2	0	0	0	-	0	-	-	-	-	-	-
